Most compounds without a hit are left out; they make up all but 2.8% or so of the library.
Pol eta inh-1: DNA polymerase eta (human) inhibition | Q9Y253 | recombinant Pol eta, fluorescent DNA replication assay | Potency, µM (titrated, usually from 114 µM), for the others: at the top dose activity change, negative = inhibition, most hits filed as inhibitors | actives 1.2% (n = 390,000) | AID 588591; note: potency is the fitted concentration of half-maximal effect; % is set by controls: 0 for no effect and ±100 for the full control effect
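Pol eta at 10 nM preincubated with compounds 15 min at room temperature; reaction started with fluorescent substrate (50 nM final) and read kinetically at 0 and 10 min.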
FEN1 inhibitor: inhibitors of human flap endonuclease 1; actives 0.35% (n = 390,000); Potency, µM (series often up to 114 µM), without a hit: top-dose activity change, negative = inhibition, hits mostly inhibitors; AID 588795; Recombinant FEN1 flap cleavage, fluorescence, 15 min; P39748; note: potency is the fitted concentration of half-maximal effect; % is set by controls: 0 for no effect and ±100 for the full control effect; nearly all actives have a fitted effect of over 65% in size
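Reaction started by adding substrate (50 nM final) to 10 nM enzyme after 15 min room-temperature compound preincubation. Reads at 0 and 15 min, with data normalized and fitted to a four-parameter Hill equation.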
Pol kappa inh-1: blocks human DNA polymerase kappa activity; Q9UBT6; purified Pol kappa, fluorescent DNA synthesis assay, 10 min; Potency, µM (doses to about 107 µM), inactives show at the top dose activity, negative = inhibition, usual class: inhibitors; actives 0.53% (n = 400,000); AID 588579; note: potency is the fitted concentration of half-maximal effect; % is set by controls: 0 for no effect and ±100 for the full control effect
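First, compounds were pin-transferred onto 10 nM Pol kappa. After 15 min at room temperature, substrate was added to 50 nM final. Fluorescence was then measured kinetically at 0 and 10 min.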
PI5P4Ka inh: inhibitors of human PI5P4K alpha. P48426. PI5P4Kalpha enzyme, ADP-Glo luminescence, 60 min; hits give low values. max response, %. actives 1.2% (n = 330,000). AID 652105; active = max response of -50% or lower; inconclusive = between -30% and -50%; inactive = -30% or higher; note: value at the top dose of about 77 µM; % is set by controls: 0 for no effect and ±100 for the full control effect
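ADP-Glo luminescence end-point after a 60 min room-temperature kinase reaction. PI5P4Kalpha and substrate in HEPES pH 7.4 buffer with EGTA, 0.1% CHAPS and 5% DMSO; ATP at 5 microM final.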
Pol iota inh: blocks human DNA polymerase iota activity; Q9UNA4; Pol iota fluorescent replication assay, 10 min; Potency, µM (series often up to 115 µM), for the others: at the highest dose activity, negative = inhibition, actives largely listed as inhibitors; actives 1% (n = 390,000); note: potency is the fitted concentration of half-maximal effect
Target sequence (Q9UNA4 whole entry, looked up): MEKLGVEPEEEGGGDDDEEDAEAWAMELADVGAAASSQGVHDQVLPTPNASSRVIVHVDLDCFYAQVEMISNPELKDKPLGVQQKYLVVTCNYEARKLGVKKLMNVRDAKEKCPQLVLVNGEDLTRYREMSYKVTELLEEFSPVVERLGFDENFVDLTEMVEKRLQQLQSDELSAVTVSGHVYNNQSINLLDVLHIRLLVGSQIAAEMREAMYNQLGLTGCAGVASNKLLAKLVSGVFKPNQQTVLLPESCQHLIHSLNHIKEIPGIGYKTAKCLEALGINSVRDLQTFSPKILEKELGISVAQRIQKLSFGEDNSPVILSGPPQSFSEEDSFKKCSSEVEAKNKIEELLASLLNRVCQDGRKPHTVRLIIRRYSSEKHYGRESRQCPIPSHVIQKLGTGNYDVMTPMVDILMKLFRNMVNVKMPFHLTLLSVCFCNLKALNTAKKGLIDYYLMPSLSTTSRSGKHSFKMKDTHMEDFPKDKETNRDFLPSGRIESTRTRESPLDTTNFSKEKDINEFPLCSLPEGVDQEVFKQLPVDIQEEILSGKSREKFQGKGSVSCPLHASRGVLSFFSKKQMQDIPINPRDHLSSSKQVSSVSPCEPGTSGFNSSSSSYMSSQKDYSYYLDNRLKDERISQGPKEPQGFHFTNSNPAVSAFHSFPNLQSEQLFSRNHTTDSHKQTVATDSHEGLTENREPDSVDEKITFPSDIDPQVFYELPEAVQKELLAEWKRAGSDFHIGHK
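Fluorescent replication assay read twice, at 0 min and 10 min after adding 50 nM (final) substrate. Enzyme (10 nM) and compounds were first incubated 15 min at room temperature; enzyme-free buffer wells were negative controls.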
POLB inh: inhibitors of human DNA polymerase beta. Pol beta primer extension/strand displacement, fluorescence kinetic. Potency, µM (series often up to 114 µM), without a hit: at the top dose activity change, negative = inhibition, actives largely listed as inhibitors. actives 1.3% (n = 340,000); note: potency is the fitted concentration of half-maximal effect; % is set by controls: 0 for no effect and ±100 for the full control effect
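Homogeneous kinetic assay of primer extension and strand displacement by 10 nM Pol beta, preincubated 15 min at room temperature with compound before 50 nM substrate (final) was added. Read at 0 and 10 min; four-parameter Hill fit.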
PGK validate: TbPGK inhibition, hit validation; actives 79% (n = 500); TbPGK coupled GAPDH assay, Kinase-Glo luminescence; AID 686980; shares compounds with Pol kappa inh-1; Potency, µM (titrated, usually from 57.5 µM), for inactives: top-dose activity change, negative = inhibition, hits mostly inhibitors; note: potency is the fitted concentration of half-maximal effect; % is set by controls: 0 for no effect and ±100 for the full control effect; nearly all actives have a fitted effect of over 65% in size
POLI cherry-pick: Inhibitors of human DNA polymerase iota, confirmation; shares compounds with Pol kappa inh-1; Pol iota primer extension, TAMRA/BHQ fluorescence; Potency, µM, actives largely listed as inhibitors; actives 77% (n = 1,500); note: potency is the fitted concentration of half-maximal effect
GALK confirm: confirmation of human galactokinase (GALK) inhibitors; shares compounds with Pol eta inh-1; purified GALK, Kinase-Glo ATP depletion luminescence; Potency, µM (series often up to 115 µM), for the others: at the top dose activity, negative = inhibition, most hits filed as inhibitors; actives 70% (n = 150); AID 2015
Redox cycling: counter-screen for GALK inhibitors: redox cycling H2O2 generation; shares compounds with Pol eta inh-1; Potency, µM (series often up to 115 µM), without a hit: at the highest dose activity change, negative = H2O2 signal, actives largely listed as inhibitors; Phenol red-HRP H2O2 redox cycling, absorbance 600 nm; actives 40% (n = 150); AID 2035
HEK293 viability: counter-screen for GALK inhibitors: HEK293 cell cytotoxicity; shares compounds with Pol eta inh-1; HEK-293 viability, ATP luminescence (CellTiter-Glo), 24/48 h; Potency, µM (doses to about 46.1 µM), for inactives: top-dose activity change, negative = cytotoxicity, most hits filed as inhibitors; actives 10% (n = 170); AID 2547; note: potency is the fitted concentration of half-maximal effect; % is set by controls: 0 for no effect and ±100 for the full control effect
Pol kappa inh-2: confirmation of human DNA polymerase kappa inhibitors | shares compounds with Pol eta inh-1 | purified Pol-kappa, fluorescent strand-displacement substrate | Potency, µM, usual class: inhibitors | actives 76% (n = 920); note: potency is the fitted concentration of half-maximal effect
Pol eta inh-2: Pol eta (human) inhibition, cherry-pick confirmation | shares compounds with Pol eta inh-1 | Pol eta primer extension, TAMRA/BHQ fluorescence, 10 min | Potency, µM, most hits filed as inhibitors | actives 64% (n = 2,600); note: potency is the fitted concentration of half-maximal effect
An asterisk follows results filed as active; ? = inconclusive; . = no result shown; [ ] = another dose, or the depositor's remark. Unless noted, calls come from the whole dose curve; as a rule, active = well fitted curve in the direction sought with a large enough effect; inconclusive = small, poorly fitted or top-dose-only effect, or another doubt; inactive = no such curve, though single readings can be large; an effect the other way counts as inactive or inconclusive.

SMILES	Pol eta inh-1	FEN1 inhibitor	Pol kappa inh-1	PI5P4Ka inh	Pol iota inh	POLB inh	POLI cherry-pick	Pol eta inh-2	others
O=C(O)C1=C(C(=O)O)C2C=CC1C2	20µM*	-2.0%	?	-9.5	?	.	.	?	PGK validate=10.3µM*;Pol kappa inh-2=23.8*
C/C=C\C(=O)Nc1cccc(C2=NOC3(C2)C[C@@H](C(N)=O)N(C(=O)C2(C)CC2)C3)c1 (stereo partly specified)	-11.8%	-0.2%	-4.2%	-3.1	-4.8%	-7.8%	.	.
O=C(NCC1CCCCC1)c1cc2ccccc2cc1O	-5.1%	-7.2%	-25.4%	4.8	12.7%	-26.1%	.	.
COc1ccc(S(=O)(=O)N(C)C)cc1NC(=O)c1ccc(OCC(=O)N2CCOCC2)c(OC)c1	-16.7%	-6.5%	1.7%	9.1	2.2%	.	.	.
Cc1ccc(-c2cc(C(=O)N/N=C/c3ccc([N+](=O)[O-])o3)c3ccccc3n2)o1	50.1µM*	5.4%	?	?	?	-9.3%	?	30.1*
Cc1ccc(NC(=O)c2ccc(NC(=O)C3CCCC3)cc2)c(C)c1	.	-1.0%	1.3%	.	19.5%	.	.	.
CC(=O)c1cccc(NC(=O)CSc2ccc(-c3ccco3)nn2)c1	?	-5.7%	?	?	22.4µM*	50.1µM*	?	?
CC(C)NC(=O)/C(C#N)=C/c1ccc2c(c1)OCCO2	-0.3%	-3.0%	-16.1%	5.5	143.4%	39.2%	.	.
COc1ccc(N(C(=O)c2snc(C(N)=O)c2N)C(C(=O)NC2CCCC2)c2cccs2)cc1OC (stereo unspecified)	?	6.0%	-18.1%	0.9	8.91µM*	?	?	.
CCN1CCN(Cc2c(O)ccc3c2O/C(=C\c2ccccc2)C3=O)CC1	-17.4%	-4.2%	0.3%	-7.3	14.0%	-23.2%	.	.
CN(C)c1ccc(/C=C2\C=Cc3ccccc32)cc1F	.	6.0%	-23.2%	.	-19.2%	.	.	.
Cc1nn(C)c2c1c(-c1ccccc1)cc(=O)n2CC(=O)NC(C)c1ccccc1 (stereo unspecified)	25.1µM*	0.0%	?	.	?	14.1µM*	33.6*	26.9*	Pol kappa inh-2=16.8*
Cc1ccccc1NC(=O)CN1C(=O)S/C(=C\c2ccc(-c3cc(C(=O)O)ccc3C)o2)C1=O	?	?	?	-79.1*	8.91µM*	31.6µM*	26.7*	26.9*	Pol kappa inh-2=8.44*
COc1ccc(NS(=O)(=O)c2cc(Br)cc3c2N(C(=O)C2CC2)CC3)cc1OC	-9.6%	-7.7%	-19.2%[60.1 µM]	.	7.2%	-9.5%	.	.
Cn1cccc1CC(=O)N/N=C/C=C/c1ccco1	?	-13.3%	35.5µM*	-55.3*	17.8µM*	25.1µM*	67*	?	Pol kappa inh-2=37.7*
COc1cc(Cl)c(C)cc1NC(=O)Cn1c(C)c2cnn(-c3ccccc3)c(=O)c2c1C	-9.9%	-13.5%	-14.3%	.	1.4%	-16.1%	.	.
O=P(c1ccccc1)(c1ccccc1)c1cc(S(=O)(=O)O)ccc1O	20µM*	1.4%	?	-29.3	25.1µM*	10µM*	23.8*	60.1*	Pol kappa inh-2=42.3*
COCC(=O)OC1CCn2c1nc1c2C(=O)C(C)=C(NC(C)=O)C1=O (stereo unspecified)	3.98µM*	-22.4%	-31.7%	-4.4	4.47µM*	.	16.8*	30.1*
Cc1ccc(S(=O)(=O)N(C)C)cc1NC(=O)Cn1c(CN2CCOCC2)nc2ccccc2c1=O	-19.6%	-3.6%	-3.6%	-0.5	-10.3%	1.4%	.	.
O=C(O)C1=NN(c2cc(Cl)c(S(=O)(=O)O)cc2Cl)C(=O)C1	22.4µM*	?	79.4µM*	-4.3	1.58µM*	.	.	?	PGK validate=9.19µM*;Pol kappa inh-2=15*
CCCNC(=O)C1(C)CCN(C(=O)c2ccc3sccc3c2)C1 (stereo unspecified)	.	.	.	-4.3	.	.	.	.
C#CCOCCOCCOCCNc1nc(N2CCN(C(=O)[C@H](Cc3cc4ccccc4[nH]3)n3cc([C@@H](N)C(C)CC)nn3)CC2)nc(N2CCN(C(=O)[C@H](Cc3cc4ccccc4[nH]3)n3cc([C@@H](N)Cc4ccc(O)cc4)nn3)CC2)n1 (stereo partly specified)	.	.	.	.	.	82.7%	.	.
Cc1csc(=O)n1CCC(=O)OCC(=O)NNC(=O)c1ccccc1	-3.8%	3.7%	-3.2%	-12.6	3.9%	.	.	.
Fc1cccc(CCN2CCNC[C@@H]2Cc2ccccc2)c1	10.6%	-17.3%	-7.7%	-1.8	?	.	.	.	PGK validate=?
Cc1cc(=O)[nH]c(SCC(=O)NCc2ccco2)n1	3.16µM*	-11.6%	35.5µM*	-22.2	8.91µM*	12.6µM*	29.9*	19*
CCOC(=O)c1cc(C)n(CC2CCC(C(=O)Nc3ccc(C(C)=O)cc3)CC2)c1C (stereo unspecified)	-2.1%	-6.6%	4.0%	.	4.1%	-3.3%	.	.
O=C1C=C(NCc2ccccc2)c2ccccc2C1=O	5.62µM*	?	-8.9%	2.1	1µM*	?	42.3*	84.9*	GALK confirm=21.1µM*;Redox cycling=16.8µM*;HEK293 viability=?
CSCCC(N=C(NS(=O)(=O)c1ccc(C)cc1)c1ccccc1)C(=O)O (stereo unspecified)	2.7%	-6.5%	-1.5%	4.5	-3.2%	25.7%	.	.
CCNc1ncc2nc(C)c(=O)n(C)c2n1	.	.	0.1%[60.1 µM]	.	.	.	.	.

High-throughput results as filed in PubChem.
